A short description of test [1]: qHTS assay to identify small molecule agonists of the vitamin D receptor (VDR) signaling pathway - cell viability counter screen (AID 743224). Note: series mostly up to about 63 µM; nearly all actives have a fitted effect of over 50% in size. A digest of the protocol:
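Here cell health was gauged by luminescent ATP detection (CellTiter-Glo, 30 min RT) in VDR-bla cells that had been incubated with test compounds for 16 h at 37C and 5% CO2.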
A general note: In qHTS, concentration-response curves come from the screen itself.

Test [2] in a line: qHTS assay to identify small molecule antagonists of the vitamin D receptor (VDR) signaling pathway - cell viability counter screen (AID 743225). Note: nearly all actives have a fitted effect of over 50% in size. Put shortly:
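Cells (VDR-UAS-bla HEK 293T) are plated, rested 4 h at 37C, dosed with compound and 3 nM final 1-alpha,25-dihydroxy vitamin D3, and incubated 16 h. Viability is taken from CellTiter-Glo luminescence in the reporter wells.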

Test [3] in a line: qHTS assay to identify small molecule agonists of the NFkB signaling pathway - cell viability counter screen (AID 1159515; calls by dose curve; note: series mostly up to about 61 µM; nearly all actives have a fitted effect of over 55% in size). Put shortly: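 5 hr compound treatment of NFkB-bla ME-180 cells (2,000/well, seeded overnight beforehand), followed by reporter substrate for 1.5 hr. CellTiter-Glo added afterward; luminescence after 30 min RT.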
A short description of test [4]: qHTS assay to identify small molecule agonists of the endoplasmic reticulum stress response signaling pathway (AID 1159516; active = well fitted activation curve with a large enough effect in the signal ratio in the repeat runs, not every such curve was filed as active; the % refers to the signal ratio). A digest of the protocol:
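Reporter HeLa cells (ESRE-beta-lactamase) underwent 5 hr compound incubation at 37 C and 5% CO2 in quantitative HTS format. Detection followed 2 hr of FRET substrate loading at room temperature.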

Test [5] can be described thus: qHTS assay to identify small molecule agonists of the endoplasmic reticulum stress response signaling pathway - cell viability counter screen (AID 1159517; calls by dose curve;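 note: HeLa cells carrying an ER stress response element beta-lactamase reporter; series mostly up to about 61 µM; nearly all actives have a fitted effect of over 50% in size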). A digest of the protocol: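 ESRE-bla HeLa cells, 1,500 per well, seeded overnight then treated with compounds for 5 hr at 37 C. After the beta-lactamase read, viability in the same wells is measured by CellTiter-Glo luminescence after 30 min at room temperature.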

The target in test [6] is Nuclear receptor ROR-gamma (Homo sapiens) (UniProt P51449). The experiment in a line: qHTS assay to identify small molecule antagonists of the retinoid-related orphan receptor gamma (ROR-gamma) signaling pathway (AID 1159521; note: nearly all actives have a fitted effect of over 50% in size; note: potency is the fitted concentration of half-maximal effect). A digest of the protocol: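 RORγ antagonism is scored from reduced reporter luminescence in Tet-on CHO cells. Induction used 1 uM final doxycycline hyclate for 16 h at 37 C, following a 2 h compound exposure.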

Test [7] in a line: qHTS assay to identify small molecule agonists of the AP-1 signaling pathway - cell viability counter screen (AID 1159525; calls by dose curve; note: nearly all actives have a fitted effect of over 55% in size). A digest of the protocol:
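AP-1-bla ME-180 cells in Opti-MEM with 0.5% dialyzed FBS, compound exposure 5 h at 37 C in 15-point titration. Viability read in the same wells as ATP content by CellTiter-Glo luminescence, normalised to tetra-n-octylammonium bromide and DMSO controls.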

Test [8] can be described thus: qHTS assay to identify small molecule agonists of the AP-1 signaling pathway (AID 1159526; calls by dose curve).
Test [9] concerns the target Retinoic acid receptor RXR-alpha (Homo sapiens) (UniProt P19793). Kind of test: qHTS assay to identify small molecule agonists of the RXR signaling pathway (AID 1159527; calls by dose curve; note: nearly all actives have a fitted effect of over 35% in size). Put shortly: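 qHTS of the Tox21 10K library in GeneBLAzer RXR-alpha HEK 293T cells carrying a beta-lactamase reporter […]; 16 hr treatment, 9-cis retinoic acid as agonist control, FRET read-out.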

Test [10] in a line: qHTS assay to identify small molecule agonists of the RXR signaling pathway - cell viability counter screen (AID 1159529). Put shortly:
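Cell viability is measured by CellTiter-Glo luminescence, 30 min at room temperature, in wells already read for beta-lactamase. Engineered HEK 293T cells (RXR-alpha-UAS-bla) are dosed 16 hr at 37 C. Tetraoctyl ammonium bromide serves as positive control.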

A short description of test [11]: qHTS assay to identify small molecule antagonists of the retinoid acid receptor (RAR) signaling pathway - cell viability counter screen (AID 1159551). Note: nearly all actives have a fitted effect of over 35% in size. A digest of the protocol: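 Seed C3RL4 cells; next day add compound, then retinol to 1 uM final; incubate 6 h at 37 C; add CellTiter-Glo; read luminescence after 30 min at RT.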
A short description of test [12]: qHTS assay to identify small molecule agonists of the retinoic acid receptor (RAR) signaling pathway (AID 1159553). Put shortly: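 Activation of retinol signaling was monitored via a RARE luciferase reporter in C3RL4 cells. After 6 hr compound treatment at 37 C, detection reagent was added for 30 min at room temperature before luminescence reading.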
Test [13] is described as follows: qHTS assay to identify small molecule antagonists of the estrogen related receptor (ERR) signaling pathway - cell viability counter screen (AID 1224818).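 Note: series mostly up to about 46 µM; viability measured after 17.5 h of compound exposure.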 A digest of the protocol:
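In the same ERR cell assay, compound-treated wells (17.5 h, 37 C) were multiplexed with a fluorogenic viability reagent, CellTiter-Fluor, read after 30 min to flag cytotoxic substances.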

Test [14] in a line: qHTS assay to identify small molecule antagonists of the estrogen related receptor signaling pathway with the pleiotropic PPARgamma coactivator (PGC) cell viability counter screen (AID 1224822; note: series mostly up to about 46 µM). A digest of the protocol:
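Compounds in DMSO, with positive and negative controls, were applied to PGC/ERR cells (2,000/well) and left 17.5 h at 37 C before CellTiter-Fluor detection.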

The nature of test [15]: qHTS assay to identify small molecule antagonists of the retinoid-related orphan receptor gamma (ROR-gamma) signaling pathway - cell viability counter screen (AID 1159520). Note: nearly all actives have a fitted effect of over 50% in size. Put shortly: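 Tet-on ROR gamma CHO cells were given compounds for 2 hr, then doxycycline hyclate at 1 uM final, and incubated 16 hr at 37 C. Viability was measured as ATP content by CellTiter-Glo luminescence.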

Test [16] is described as follows: qHTS assay to identify small molecule antagonists of the retinoic acid receptor (RAR) signaling pathway (AID 1159552; note: nearly all actives have a fitted effect of over 50% in size). Put shortly: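 Quantitative HTS in C3RL4 RARE-luciferase reporter cells. Compounds were added with 1 uM (final) retinol; luminescence was read after 6 hr.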
The nature of test [17]: qHTS assay to identify small molecule agonists of the estrogen related receptor (ERR) signaling pathway (AID 1224820). A digest of the protocol:
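Cells: ERR line from NTP, 2,000/well. Pre-incubation 6 h, 37 C/5% CO2. Compound (DMSO) pin transfer, 18 h 37 C. One-Glo, 30 min RT, luminescence.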

Test [18] deals with estrogen-related receptor alpha (ERRalpha) with PGC-1alpha coactivator, human. The experiment in a line: qHTS assay to identify small molecule antagonists of the estrogen related receptor signaling pathway with the pleiotropic PPARgamma coactivator (PGC) (AID 1224821; calls by dose curve). Put shortly: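 Luminescent read-out (One-Glo, 30 min at room temperature) following 18 h treatment of PGC/ERR cells at 37 C with compounds delivered in DMSO. Cells had settled 6 h at 37 C/5% CO2 before dosing.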

Test [19] in a line: qHTS assay to identify small molecule agonists of the estrogen related receptor signaling pathway with the pleiotropic PPARgamma coactivator (PGC) (AID 1224823). A digest of the protocol: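 Steps: plate PGC/ERR cells at 2,000 cells/well; incubate 6 h, 37 C/5% CO2; pin-transfer compounds (DMSO); incubate 18 h, 37 C; add One-Glo; 30 min RT; read luminescence.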

Experimental findings from PubChem BioAssay (Tox21) are described below.

Where “and” joins values, the source holds several entries; their conditions need not be identical. Identical values can stand only once. Results filed as inconclusive are left out. Calls of active or inactive are those of the source. Unless noted, calls come from the whole dose curve; as a rule, active = well fitted curve in the direction sought with a large enough effect in the repeat runs; inconclusive = weak or mixed curves; inactive = no such curve, though single readings can be large; an effect the other way counts as inactive or inconclusive.

Chain of Retinoic acid receptor RXR-alpha (Homo sapiens) (P19793 whole entry, looked up): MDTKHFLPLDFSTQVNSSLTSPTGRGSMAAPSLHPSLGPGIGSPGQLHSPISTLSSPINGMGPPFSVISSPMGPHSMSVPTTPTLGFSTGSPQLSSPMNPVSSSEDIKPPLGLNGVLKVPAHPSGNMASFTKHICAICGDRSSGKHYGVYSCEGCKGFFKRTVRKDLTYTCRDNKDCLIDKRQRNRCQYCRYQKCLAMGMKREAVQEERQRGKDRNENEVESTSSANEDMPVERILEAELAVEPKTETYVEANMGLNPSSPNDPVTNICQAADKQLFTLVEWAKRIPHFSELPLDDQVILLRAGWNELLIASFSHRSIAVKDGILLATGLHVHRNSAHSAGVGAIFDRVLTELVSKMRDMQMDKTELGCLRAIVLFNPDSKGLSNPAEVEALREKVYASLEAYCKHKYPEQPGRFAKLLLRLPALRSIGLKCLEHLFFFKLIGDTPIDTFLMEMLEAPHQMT

In the case of `CC(C)c1c(C(=O)Nc2ccccc2)c(-c2ccccc2)c(-c2ccc(F)cc2)n1CC[C@@H](O)C[C@@H](O)CC(=O)O`, the Potency entry in test [1], in test [2], in test [3], in test [4], in [5] and in test [7] was “inactive” in each case. The Potency result in test [8], in test [9], in test [10], in test [11], in [12] and in test [14] was “inactive” throughout. Besides, the Potency in test [6] was 1.86 µM (active) and 11.4 µM (active) and 2.66 µM (active). Besides, in test [13], the compound was classed as inactive.

Turning to `O=c1[nH]cnc2c1ncn2[C@H]1CC[C@@H](CO)O1`, the Potency entry in test [1], in test [2], in [4], in test [5], in test [15] and in test [6] was “inactive” in each case. In addition, the Potency entry in test [7], in [8], in [9], in test [10], in test [11] and in test [16] was “inactive” in each case. The Potency entry in test [12] is “inactive”.

With `Cc1ccc(S(=O)(=O)O)cc1`, the Potency entry in test [1], in [2], in [3], in test [4], in [5] and in test [15] was “inactive” each time. Moreover, the Potency entry in [7], in test [8], in test [9], in test [10] and in test [11] was “inactive” each time.

For the compound `NS(=O)(=O)O`, the Potency result in [1], in [2], in test [3], in test [4], in [5] and in [15] was “inactive” each time. For the same compound, the Potency entry in test [6], in [7], in [8], in test [9], in [10] and in [11] was “inactive” in each case.

Regarding `O=C(O)c1ccccc1`, the Potency entry in [1], in test [2], in [3], in [4], in test [5] and in test [15] was “inactive” each time. Further, the Potency entry in test [6], in test [7], in [8], in [9], in [10] and in test [11] was “inactive” each time.

As for `Cn1c(=O)c2c(ncn2C)n(C)c1=O`, the Potency entry in test [1], in test [2], in [4], in test [5], in test [15] and in test [6] was “inactive” each time. Further, the Potency entry in [7], in [8], in [9], in [10], in test [11] and in test [16] was “inactive” throughout. The Potency result in [12] and in test [14] was “inactive” in each case. The compound was called inactive in [13], in test [17], in [18] and in test [19].

`NC(=O)c1cccnc1`: the Potency entry in test [1], in [2], in [3], in [4], in test [5] and in test [15] was “inactive” throughout. For the same compound, the Potency result in [6], in test [7], in [8], in test [9], in [10] and in [11] was “inactive” in each case.

In the case of `CC(=O)CC(c1ccccc1)c1c(O)c2ccccc2oc1=O` (stereo unspecified), the Potency result in test [1], in test [2], in test [3], in [4], in test [5] and in test [15] was “inactive” in each case. The Potency result in test [6], in test [7], in [8], in test [10] and in [11] was “inactive” each time.

In the case of `O=C(O)CC(O)C(=O)O` (stereo unspecified), the Potency result in test [1], in test [2], in test [4], in test [5], in test [15] and in [6] was “inactive” throughout. Moreover, the Potency result in test [7], in test [8], in test [9], in test [10], in test [11] and in test [16] was “inactive” each time. In addition, the Potency entry in [12] is “inactive”.
